Assay results from PubChem BioAssay (NCI).
The panel holds about 79,000 compounds, 15% with a hit somewhere; the sample as a whole holds those more often. Unmarked numbers belong to inactive results. Activity calls are given as the source filed them. No stated cut-off is given here; in the data, active means growth inhibition above about 70%; inactive means the rest.

Columns and labels:
[1] = NCI Yeast Anticancer Drug Screen. Data for the rad50 strain (AID 155);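 further: 0% = growth of vehicle-only cultures of the same strain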; conditions: S. cerevisiae rad50 strain growth inhibition; at 50.0 µM; hits give high values
Procedure, shortened: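 Cells are treated with compound, grown, and their growth is then scored against vehicle-only cultures of the same repair-deficient yeast strain.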

[2] = NCI Yeast Anticancer Drug Screen. Data for the mec2-1 strain (AID 157); conditions: S. cerevisiae mec2-1 strain, at 50.0 µM, hits give high values
Procedure, shortened: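 Yeast mec2-1 mutant treated with compound. Readout: growth inhibition vs vehicle controls.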

[3] = NCI Yeast Anticancer Drug Screen. Data for the sgs1 mgt1 strain (AID 161);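 further: 0% = growth of cultures given vehicle only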; conditions: S. cerevisiae sgs1 mgt1 strain, at 50.0 µM, hits give high values
Procedure, shortened: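 Test agents were incubated with a DNA-repair-mutant yeast strain. Growth was then read and compared against vehicle-treated controls.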

[4] = NCI Yeast Anticancer Drug Screen. Data for the cln2 rad14 strain (AID 165);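 further: 0% = growth equal to vehicle treated cultures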; conditions: S. cerevisiae cln2 rad14 strain, at 50.0 µM, hits give high values
Procedure, shortened: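 cln2 rad14 yeast strain; compound exposure; growth inhibition read vs vehicle controls.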

[5] = NCI Yeast Anticancer Drug Screen. Data for the bub3 strain (AID 167); conditions: S. cerevisiae bub3 mutant strain, at 50.0 µM, hits give high values
Procedure, shortened: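 Part of a panel of yeast mutants defective in DNA damage repair or cell cycle regulation. Each strain is grown with compound, and inhibition is calculated relative to solvent-treated cultures.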

[6] = NCI Yeast Anticancer Drug Screen. Data for the mlh1 rad18 strain (AID 175); conditions: S. cerevisiae mlh1 rad18 strain growth inhibition; at 50.0 µM; hits give high values
Procedure, shortened: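 Yeast w/ defined DNA-repair lesions; compound exposure; growth vs vehicle controls → % inhibition.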

SMILES | growth inhibition [1] | growth inhibition [2] | growth inhibition [3] | growth inhibition [4] | growth inhibition [5] | growth inhibition [6]
CCCCOC(=O)C(C)OC(=O)COc1ccc(Cl)cc1C (configuration not stated) | 5.05% | -13.7% | 15.4% | -40.7% | 2.25% | -1.05%
OCc1c(CO)c(-c2ccc(Cl)c(Cl)c2)n2c1CCC2 | 13.4% | 2.4% | 8.1% | 14.9% | -0.2% | 51%
Brc1ccc2noc(-c3ccccc3)c2c1 | 29.4% | 2.25% | 31.6% | -1.6% | 9.95% | 16.9%
c1ccc2c(c1)ccc1c3ccccc3ccc21 | 14.5% | 10.9% | 13.6% | 25.6% | 24.4% | 17.6%
Clc1cccc[n+]1CCc1ccccc1 | 9.4% | 22.9% | 5.3% | -4.55% | 7.55% | 44%
CCOc1ccccc1N1C(=O)C(=O)C(c2nc3ccccc3o2)C(=O)C1=O | -8.75% | 4.3% | -8.4% | -15.9% | 2.55% | -3.2%
Nc1ccc(CC(=O)O)cc1S(=O)(=O)O | 25.8% | -18.4% | 4% | 9.1% | 4.25% | 26.6%
CC(C)(O)c1c(F)c(F)c(F)c(F)c1F | 17.2% | -13.7% | 5.1% | 17.6% | 27.8% | 7.15%
COc1ccc2oc(C(=O)O)cc2c1 | -4.55% | -3.65% | -9.05% | -25% | -6.6% | 0.6%
CC1C(=O)OC(C)(C)C1(C)C (configuration not stated) | 22.4% | -16.3% | 4.75% | -41.6% | 0.2% | -10.4%
O=C(Nc1cccc(F)c1)Sc1ccc(Cl)cc1 | 55% | 53.9% | 56.1% | 34% | 56.4% | 41%
Cc1cc(S(=O)(=O)/N=C(/NN)Nc2ccc(Cl)cc2)c(S)cc1Cl | 22.6% | 8.15% | 19.9% | 3.8% | 27.5% | 29.9%
O=C(Nc1cc(Cl)c(Oc2ccc(Cl)cc2)cc1S(=O)(=O)O)Nc1cccc(Cl)c1Cl | 99% (active) | 99.5% (active) | 99.6% (active) | 98.2% (active) | 98.7% (active) | 99.4% (active)
COc1cc(C(=O)C(O)c2cc(OC)c(OC)c(OC)c2)cc(OC)c1OC (configuration not stated) | 18% | 11.2% | 11.1% | -13% | 2.95% | 28.3%
O=C(N/N=C\c1ccc(Cl)c(Cl)c1)c1ccncc1 | -6.65% | -1% | -3.05% | 5.4% | -1.75% | -5.7%
CCNCC(OC)C(COC)OC(=O)c1ccc([N+](=O)[O-])cc1 (configuration not stated) | 15.1% | -11.6% | -7.65% | -32.9% | 20.4% | 7.25%
COC(=O)[C@H]1C=C[C@H](OC2OC(COC(C)=O)C(OC(C)=O)C(OC(C)=O)C2OC(C)=O)n2c(=O)n(-c3ccccc3)c(=O)n21 (some centres not stated) | 8.3% | 14% | -1.25% | 5.5% | 15.8% | -48%
Cc1c(O)c2cccc(-c3ccccc3)c2oc1=O | 5.8% | 17.5% | 11.1% | -6.3% | -4.8% | 17.6%
CCn1cc(C(=O)C(=O)N(C)C)c2ccccc21 | 13.2% | -7.75% | -2.5% | -3.35% | 17.2% | 1.95%
C#CCN(C)Cc1cc(OC)c(OC)c(OC)c1 | -43.2% | -0.75% | 6.55% | -10.9% | 7.65% | 14.4%
c1cc(OCC2CO2)ccc1OCC1CO1 (configuration not stated) | 41% | 19.9% | 33.1% | -24.9% | 8.8% | 49.4%

SMILES | growth inhibition [1] | growth inhibition [2] | growth inhibition [3] | growth inhibition [4] | growth inhibition [5] | growth inhibition [6]
Cc1cc(Cl)c(Cl)cc1NC(=O)c1c(Br)c(Br)c(Br)c(Br)c1C(=O)O | 0.7% | 11.4% | 8% | -16.1% | -3.2% | 28.4%
Cc1ccc(CCCCCOc2ccc(C3=NCCO3)cc2)s1 | -2% | 22.2% | 22.4% | -21% | -3% | -4.9%
CC(=O)Nc1ccc(Cc2[nH]c(=O)[nH]c(=O)c2Br)cc1 | 4.3% | -30.9% | -19.6% | -0.6% | 1.05% | -16.2%
CC(C(=O)c1ccc(Cl)cc1)[n+]1cc(Br)cc(Br)c1 (configuration not stated) | -22.6% | -14.2% | -9.3% | -19.4% | -21.4% | -10.2%
CC(O)C(O)C(O)CO (configuration not stated) | 6.1% | 18.4% | -3.85% | 19.8% | 24.4% | 8.95%
CS(=O)(=O)c1nc2ncnc(N)c2[nH]1 | -6.2% | -18.1% | -6.3% | -22.4% | -27.1% | -4.75%
CCC(O)(CC)c1ccc2ncccc2c1 | 3.6% | 6.05% | 7.7% | -19.1% | -6.65% | 7%
O=C1c2ccccc2-c2nc(/C=C/c3ccccc3)cc3c2c1nc1ccccc13 | 10.2% | 6.2% | 8.6% | 7% | -9.5% | -0.25%
CC(=O)CC(=O)N1CCCCCC1 | -0.65% | -16.9% | 0.5% | 11.8% | -13.3% | 25.1%
O=C(Nc1ccc([N+](=O)[O-])cc1)Oc1c(Cl)cc(Cl)c(Cl)c1[N+](=O)[O-] | 43.6% | -18.7% | 57.2% | 25.6% | 2.3% | 60.4%
COC(=O)C1OC1(C)c1ccccc1 (configuration not stated) | 2.3% | 4.6% | -0.25% | -0.35% | -1.95% | -2.55%
C#CCOC(=O)c1ccc(OC(C)=O)cc1 | -3.45% | 1.45% | 10.1% | 3.45% | 14.2% | -1.65%
Nc1cccc(CNC(=O)COc2ccc(Cl)c(Cl)c2)c1 | 84.7% (active) | 68.9% | 89.7% (active) | 77.2% (active) | 79.8% (active) | 82.8% (active)
Fc1cc(Cl)c(F)cc1Cl | -18% | -17.8% | -18.2% | -27.3% | -12.4% | -27.4%
Cc1noc2cccc(O)c12 | 0.95% | 12.6% | 15.8% | 10.9% | 1.25% | 34.6%
O=C(COc1cccc(Cl)c1)Nc1ccc(Cl)cc1 | -0.5% | -26.7% | -18.9% | -13.8% | 17.4% | 4.3%
Cc1cc(C)n(-c2ccnc(-n3nc(C)cc3C)n2)n1 | 22% | 23.9% | 33.9% | 7.7% | 21.6% | 40.3%
Cc1ccc(S(=O)(=O)OCCOc2ccc(C(C)(C)CC(C)(C)C)cc2)cc1 | 43.9% | -15.6% | 30.5% | -6.2% | -1.65% | 8.8%
O=C1C=C(c2ccccc2)C(=O)C(c2ccccc2)=C1c1ccccc1 | 73.2% (active) | 88.2% (active) | 88.8% (active) | 80% (active) | 78.2% (active) | 89.6% (active)
CC1OC2=N[C@@H]1C(=O)N[C@@H](C(C)C)C1=N[C@H](C(=O)N[C@@H](C(C)C)C3=N[C@H](C(=O)N[C@@H](C(C)C)C4=N[C@H](C(=O)N[C@H]2C(C)C)C(C)O4)C(C)O3)C(C)O1 (some centres not stated) | 6.9% | 3.55% | 3.55% | 19.1% | 14.8% | 9.55%
N=C(N)C=O | -12.4% | 0.3% | 5.45% | 0.05% | 1.45% | -7.95%
